IL-1B inflam inh: blocks inflammasome-driven IL-1 beta release. THP-1 LPS/ATP IL-1B secretion, AlphaLISA, 16 h; hits give low values. activity change, % at 57.5 µM. actives 4.7% (n = 360,000). AID 743279; in the data active means activity change below about -50%; inconclusive means mostly about -30% to -49%
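Secreted IL-1B measured by AlphaLISA bead assay after 16 h compound exposure of THP-1 cells; compounds (final up to 57.5 uM) added 1 h before LPS (250 ng/mL) and ATP (1.25 mM) stimulation; lower signal means less secretion.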
HT1080-NT tox: kills 2HG-producing HT-1080-NT fibrosarcoma cells; HT-1080-NT fibrosarcoma viability, CellTiter-Glo ATP luminescence, 48 h; Potency, µM (series often up to 46.1 µM), hits mostly cytotoxic; actives 1.6% (n = 360,000); AID 686970;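 further: NT is the 2HG producing partner of a matched IDH1 knockdown line; nearly all actives have a fitted effect of over 55% in size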
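Viability by CellTiter-Glo luminescence after 48 h compound exposure at 37C of HT-1080-NT cells (750/well, RPMI, 5% FBS). % activity scaled between DMSO wells and medium-only wells, then curve-fitted and categorized by curve class.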
TDP1 cell CPT: growth inhibition of DT40 Tdp1-/-;hTDP1 cells with camptothecin (screen for TDP1 inhibitors); AID 686979; Potency, µM (highest dose often 46.2 µM), actives largely listed as inhibitors; chicken DT40 Tdp1-/-;hTDP1 cells + 20 nM CPT, ATP luminescence, 48 h; actives 12% (n = 420,000); further: nearly all actives have a fitted effect of over 55% in size
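Cell growth measured by CellTiter-Glo luminescence after a minimum 48 h, 37 C compound exposure with 20 nM CPT in Tdp1-knockout DT40 cells stably expressing hTDP1, seeded 400/well; qHTS titration format.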
uPA surface inh: cell surface uPA generation inhibition. cell surface uPA generation assay, qHTS. Potency, µM (highest dose often 38.3 µM), usual class: inhibitors. AID 540303. actives 0.31% (n = 330,000); active means well fitted inhibition curve with a large enough effect; inconclusive means small, poorly fitted or top-dose-only effect; inactive means no such curve, though single readings can be large or run the other way; tested in mouse RAW 264.7 cells; further: nearly all actives have a fitted effect of over 55% in size
TDP1 cell noCPT: qHTS for Inhibitors of human tyrosyl-DNA phosphodiesterase 1 (TDP1): qHTS in cells in absence of CPT; DT40 Tdp1-/- hTDP1 cells, no CPT, ATP luminescence, 48 h; Potency, µM (series often up to 46.2 µM), usual class: inhibitors; actives 15% (n = 420,000); AID 686978, 2013; further: nearly all actives have a fitted effect of over 55% in size
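Seeded 400 DT40-hTDP1 cells/well (vehicle DMSO, no 20 nM CPT); pinned compounds; ≥48 hr at 37 °C; CellTiter-Glo luminescence as viability measure.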
HT1080 IDH1KD tx: kills HT-1080 cells with IDH1 knockdown. HT-1080 IDH1 knockdown viability, ATP luminescence, 48 h. Potency, µM (series often up to 46.1 µM), hits mostly cytotoxic. actives 2% (n = 360,000). AID 686971
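% activity derives from luminescence (CellTiter-Glo), normalised to DMSO and no-cell wells. HT-1080-IDH1KD cells, 750/well, had 48 h compound exposure at 37 °C.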
Large screens that a line does not name were inactive; ! = not active in a repeat. This is a sample that favours compounds with a hit; in the whole collection about 19% have one here. Unless noted, the call rests on the fitted dose curve; in most records, active means well fitted curve in the direction sought with a large enough effect; inconclusive means small, poorly fitted or top-dose-only effect, or another doubt; inactive means no such curve, though single readings can be large; an effect the other way counts as inactive or inconclusive.

Cc1cccc(N2CCN(C(=O)Cc3c(C(=O)O)c(C)cn3C)CC2)c1C	none (no result: IL-1B inflam inh, HT1080-NT tox, uPA surface inh, HT1080 IDH1KD tx)
CCN(CC)S(=O)(=O)c1ccc(NC(=O)[C@H](CSCc2ccccc2)N2Cc3ccccc3C2=O)cc1	TDP1 cell CPT 20.6µM, TDP1 cell noCPT inconclusive (no result: IL-1B inflam inh, uPA surface inh)
CCc1ccc(/C(C)=N/Nc2cc(Cl)nc(C)n2)cc1	HT1080-NT tox inconclusive, TDP1 cell CPT 23µM, TDP1 cell noCPT inconclusive, HT1080 IDH1KD tx inconclusive (no result: uPA surface inh)
NS(=O)(=O)c1cccc(NC(=O)CC2(CC(=O)O)CCCC2)c1	none
CCCNC(=O)C1(C)CCN(Cc2ccc(OC)c3ccccc23)C1 (centres undefined)	TDP1 cell CPT inconclusive, TDP1 cell noCPT 20.6µM (no result: uPA surface inh)
COc1ccc(-c2csc(NC(=O)c3ccoc3C)n2)cc1	TDP1 cell noCPT 12µM
O=C(CN1C(=O)/C(=C/c2ccc(C(F)(F)F)cc2)Sc2ccccc21)NCCCN1CCOCC1	IL-1B inflam inh inconclusive, HT1080-NT tox inconclusive, TDP1 cell CPT 26µM, uPA surface inh inconclusive, TDP1 cell noCPT inconclusive, HT1080 IDH1KD tx inconclusive
CC(OC(=O)c1ccccc1Br)C(=O)Nc1nc(-c2cccc([N+](=O)[O-])c2)cs1 (centres undefined)	TDP1 cell CPT inconclusive, TDP1 cell noCPT inconclusive, HT1080 IDH1KD tx inconclusive
COc1cccc(N2CCN(S(=O)(=O)c3ccc(-c4coc(C)n4)cc3)CC2)c1	HT1080-NT tox inconclusive, TDP1 cell CPT inconclusive, TDP1 cell noCPT 21µM
Cc1ccc(Nc2ncnc3nc[nH]c23)cc1Cl	uPA surface inh inconclusive
CCOC(=O)c1c(C)nc2sc(C(N)=O)c(N)c2c1-c1ccc(OC)cc1	TDP1 cell CPT inconclusive, TDP1 cell noCPT 21µM
CC[C@@H](C)[C@@H](CO)NC(=O)[C@H]1O[C@@H](n2cnc3c(N)ncnc32)[C@H](O)[C@@H]1O	none (no result: uPA surface inh)
CC(=O)O[C@@H]1[C@H]2[C@@H](C[C@@H](C)[C@@H]3CCC(=O)[C@@]13C)OC(=O)[C@@H]2C	none
N=c1n(CC(=O)c2ccc([N+](=O)[O-])cc2)c2ccccc2n1Cc1ccccc1	IL-1B inflam inh -106, TDP1 cell CPT 7.3µM, TDP1 cell noCPT 5.8µM
O=[N+]([O-])c1ccc(-c2nc3ccc([N+](=O)[O-])cc3[nH]2)cc1	IL-1B inflam inh -91, HT1080-NT tox inconclusive, TDP1 cell CPT 13µM, TDP1 cell noCPT 9.2µM, HT1080 IDH1KD tx inconclusive
Cc1cccc(NC(=O)Cn2c(=O)n(CCc3ccccc3)c(=O)c3sc4ccccc4c32)c1	TDP1 cell CPT 16µM, TDP1 cell noCPT 23µM (no result: IL-1B inflam inh, HT1080-NT tox, uPA surface inh, HT1080 IDH1KD tx)
O=C(CN(Cc1ccco1)C(=O)Cn1nnc(-c2ccc(F)cc2)n1)NC1CCCC1	TDP1 cell CPT inconclusive, TDP1 cell noCPT inconclusive
Cn1cccc1C(=O)N1CCC2(CCN(Cc3ccncc3)CC2)CC1	none (no result: IL-1B inflam inh, HT1080-NT tox, uPA surface inh, HT1080 IDH1KD tx)
CCCNC(=O)c1cc2c(c(-c3cccc(-c4ccccc4F)c3)n1)[C@H](CCO)N(C(=O)CC1CC1)C2	HT1080-NT tox inconclusive, TDP1 cell CPT 16µM, TDP1 cell noCPT 16µM, HT1080 IDH1KD tx inconclusive (no result: uPA surface inh)
Cc1ccc2c(c1)Cc1c(nc(-c3ccc(Cl)cc3)nc1SCC(=O)N1CCCCC1)O2	TDP1 cell noCPT inconclusive (no result: IL-1B inflam inh, HT1080-NT tox, uPA surface inh, HT1080 IDH1KD tx)
CCOC(=O)C1(CC2CC2)CCN(Cc2ccc(OC)cc2F)CC1	IL-1B inflam inh -54, TDP1 cell noCPT inconclusive
Cc1ccc(-n2[nH]c(C)c(C=Nc3ccc4[nH]c(=O)[nH]c4c3)c2=O)cc1	HT1080-NT tox inconclusive, TDP1 cell CPT 16.4µM, TDP1 cell noCPT 16.4µM, HT1080 IDH1KD tx inconclusive
CC(Sc1nn(-c2ccccc2)c(=S)s1)C(=O)NCC1CCCO1 (centres undefined)	none
NS(=O)(=O)c1cccc(NC(=O)COC(=O)C2(c3cccc(F)c3)CCCC2)c1	IL-1B inflam inh -53.1, TDP1 cell CPT inconclusive, TDP1 cell noCPT inconclusive
CCc1noc(C)c1C(=O)Nc1nc(-c2ccc(Cl)cc2Cl)cs1	IL-1B inflam inh inconclusive, TDP1 cell CPT 18µM, TDP1 cell noCPT 18µM
COc1ccc(CCNC(=O)c2cc3ccc(Cl)cc3nc2N)cc1	TDP1 cell CPT inconclusive, TDP1 cell noCPT 5.8µM, HT1080 IDH1KD tx inconclusive (no result: uPA surface inh)
Cc1cnc(-n2ncc(C(=O)NCc3cccnc3)c2C)nc1-c1ccc(F)cc1	none (no result: IL-1B inflam inh, HT1080-NT tox, uPA surface inh, HT1080 IDH1KD tx)
CCOc1cccc(NC(=O)c2sc3nc(-c4ccc(F)cc4)ccc3c2N)c1	TDP1 cell noCPT inconclusive (no result: IL-1B inflam inh, HT1080-NT tox, uPA surface inh, HT1080 IDH1KD tx)
COc1ccc(C)cc1N(C)C(=O)Cc1c(C(=O)O)n(C)c2ccccc12	TDP1 cell noCPT 5.2µM
O=C(CN1C(=O)CC(c2ccccc2)=Nc2ccccc21)Nc1ccc(Br)cc1	TDP1 cell CPT inconclusive, TDP1 cell noCPT 21µM (no result: IL-1B inflam inh, HT1080-NT tox, uPA surface inh, HT1080 IDH1KD tx)
CC(C)NC(=O)C1(C)CN(S(C)(=O)=O)CC(=O)N1Cc1ccco1 (centres undefined)	none (no result: uPA surface inh)
O=C(NCc1ccc(F)cc1)c1cccc2c1C(=O)c1ccc(N3CCC(Cc4ccccc4)CC3)cc1S2(=O)=O	TDP1 cell CPT inconclusive, TDP1 cell noCPT inconclusive
Cc1cc(C)n2nc(CNC(=O)c3ccccc3Cl)nc2n1	none (no result: IL-1B inflam inh, HT1080-NT tox, uPA surface inh, HT1080 IDH1KD tx)
COC(=O)c1ccc(C(C(=O)NCc2ccccc2)N(Cc2ccco2)C(=O)c2cnccn2)cc1 (centres undefined)	IL-1B inflam inh -59
Cc1ccc(OCC(=O)Oc2c(C)cccc2C)cc1	none
COc1ccccc1/C=C/C(=O)OCC(=O)NC1CC1	none
CC(C)NC(=O)CN(Cc1ccc(F)cc1)C(=O)CCC(=O)Nc1ccccn1	none
Cc1cc(NC(=O)CSCC(=O)Nc2cc(Cl)ccc2N2CCN(C)CC2)no1	none
CC(C)(C)NC(=O)C(c1cccs1)N(CC1CCCO1)C(=O)c1ccc(-c2ccccc2)[nH]1 (centres undefined)	IL-1B inflam inh inconclusive, TDP1 cell CPT 23µM, TDP1 cell noCPT 21µM
CCOc1ccc(C(=O)Nc2c(C(=O)Nc3ccccc3OC)oc3ccccc23)cc1OCC	TDP1 cell noCPT inconclusive (no result: IL-1B inflam inh, HT1080-NT tox, uPA surface inh, HT1080 IDH1KD tx)
N/C(=N\N=Cc1ccc2c(c1)OCO2)NN=Cc1ccc2c(c1)OCO2	IL-1B inflam inh -98.5, TDP1 cell CPT 3.26µM, TDP1 cell noCPT 2.31µM, HT1080 IDH1KD tx inconclusive
Cc1cccc(N2CCN(C(=O)c3ccnn3C)CC2)c1C	none
CC(C)C[C@H]1CN(CCCC[C@H]2CNC(=O)C(=O)N2CCc2ccc(O)cc2)C(=O)C(=O)N1CCC1CCCCC1	none (no result: uPA surface inh)
C=C1C2CC[C@@]3(C)C(c4ccoc4)OC(=O)C[C@@]13OC1CC(=O)C(C)(C)C(CC(=O)OC)[C@]12C (some centres undefined)	none (no result: IL-1B inflam inh, HT1080-NT tox, uPA surface inh, HT1080 IDH1KD tx)
COc1ccccc1Cn1c(=S)[nH]c2ccc(F)cc2c1=O	IL-1B inflam inh -73
CCc1ccc(/C=C2/C(=O)NC(=O)N2C(C)=O)cc1	IL-1B inflam inh inconclusive
